Screening results deposited in PubChem BioAssay by National Center for Advancing Translational Sciences (NCATS).
Most compounds without a hit are left out; they make up all but 17% or so of the library.
TDP1 block = TDP1 (human) enzyme inhibition; 350,000 tested, 0.28% active; recombinant TDP1, AlphaScreen DNA substrate cleavage; Q9NUW8; Potency, µM (series often up to 130 µM), without a hit: top-dose activity change, negative = inhibition, most hits filed as inhibitors; note: % is set by controls: 0 for no effect and ±100 for the full control effect; nearly all actives have a fitted effect of over 40% in size
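AlphaScreen read-out: signal falls as enzyme removes the 3' tyrosine-FITC from a 5'-biotinylated DNA oligo (15 nM, 5 min, RT). Enzyme was E. coli-made recombinant Tdp1 at 1 nM, exposed to compound for 15 min beforehand; beads 10 ug/ml, 10 min.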
ClpP mod = qHTS Assay for Activators of ClpP; purified B. subtilis ClpP, FRET peptide cleavage, 20 min; Potency, µM (doses to about 57.5 µM), for inactives: at the highest dose activity change, negative = active; 340,000 tested, 1.9% active; AID 651965, 2013; active = well fitted falling curve with a large enough effect; inconclusive = small, poorly fitted or top-dose-only effect; inactive = no such curve, though single readings can be large or run the other way; note: the source files actives as falling curves though it sought activators and does not explain the sign; nearly all actives have a fitted effect of over 65% in size
Target sequence (P80244 whole entry, looked up): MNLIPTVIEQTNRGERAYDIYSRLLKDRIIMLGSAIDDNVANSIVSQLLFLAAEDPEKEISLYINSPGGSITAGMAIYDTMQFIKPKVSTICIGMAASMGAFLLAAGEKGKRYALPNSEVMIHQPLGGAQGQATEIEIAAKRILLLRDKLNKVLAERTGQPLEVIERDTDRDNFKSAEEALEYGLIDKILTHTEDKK
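Purified B. subtilis ClpP, 10 microg/mL final in Tris/HCl pH8 with KCl, BSA, glycerol and Tween-20, cleaved an Abz/nitrotyrosine-quenched decapeptide. Fluorescence (ex 320, em 430) was read at 0 and 20 min at room temperature. Delta was normalized to 5.8 microM ADEP and DMSO/no-enzyme controls.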
DT40 TDP1 CPT = growth inhibition of DT40 Tdp1-/-;hTDP1 cells with camptothecin (screen for TDP1 inhibitors). chicken DT40 Tdp1-/-;hTDP1 cells + 20 nM CPT, ATP luminescence, 48 h. Potency, µM (doses to about 46.2 µM), inactives show at the highest dose activity change, negative = growth inhibition, actives largely listed as inhibitors. 420,000 tested, 12% active. AID 686979; note: % is set by controls: 0 for no effect and ±100 for the full control effect; nearly all actives have a fitted effect of over 55% in size
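Chicken DT40 Tdp1-/- cells stably complemented with human TDP1 were seeded at 400 cells/well in medium containing 20 nM camptothecin, exposed to pin-transferred compounds, and grown at 37 °C for at least 48 hr. Viability was read as ATP luminescence.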
TDP1 cell noCPT = qHTS for Inhibitors of human tyrosyl-DNA phosphodiesterase 1 (TDP1): qHTS in cells in absence of CPT | DT40 Tdp1-/- hTDP1 cells, no CPT, ATP luminescence, 48 h | Potency, µM (series often up to 46.2 µM), for the others: top-dose activity change, negative = growth inhibition, hits mostly inhibitors | 420,000 tested, 15% active | AID 686978, 2013; note: % is set by controls: 0 for no effect and ±100 for the full control effect; nearly all actives have a fitted effect of over 55% in size
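Growth of hTDP1-complemented DT40 Tdp1-knockout cells is measured by ATP luminescence after at least 48 hr compound exposure at 37 °C, with DMSO substituting for the 20 nM CPT used in the parallel screen.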
Starred values were filed as active, the others as inactive; ? = inconclusive; . = no result shown; [ ] = dose if it differs, or a comment. Unless noted, calls come from the whole dose curve; as a rule, active = well fitted curve in the direction sought with a large enough effect; inconclusive = small, poorly fitted or top-dose-only effect, or another doubt; inactive = no such curve, though single readings can be large; an effect the other way counts as inactive or inconclusive. Potency is the fitted concentration of half-maximal effect.

SMILES | TDP1 block | ClpP mod | DT40 TDP1 CPT | TDP1 cell noCPT
C[C@H]1CN=C(Nc2ccccc2)N1CCCC1CCCC1 | . | 1.5% | 18.4µM* | 16.4µM*
COc1cc(C(=O)Nc2ccc(S(=O)(=O)Nc3nccc(C)n3)cc2)c([N+](=O)[O-])cc1OC | 2.7% | . | 29.3% | -11.2%
O=C(/C=C/c1ccc(Cl)cc1)NC(=S)Nc1ccc(NC(=O)c2ccco2)cc1 | 3.0% | -2.0% | ? | 8.2µM*
Cc1cc(C)cc(NC(=O)CN2C(=O)NC(Cc3c[nH]c4ccccc34)C2=O)c1 (centres undefined) | 2.7% | 0.5% | ? | ?
C/C(=N\NC(=O)c1cccc2ccccc12)c1ccccn1 | 4.4% | 1.5% | 1.16µM* | 1.46µM*
CCCCCOC(=O)Cc1c(O)c2ccccc2[nH]c1=O | -2.3% | 15.8µM* | 7.9% | -4.0%
CCOc1ccc(C(=O)C[n+]2ccc(C(=O)NCCO)cc2)cc1 | . | . | -0.5% | -1.1%
O=C(Nc1ccccc1NC(=O)c1ccccc1Cl)c1ccccc1Cl | . | -0.4% | -10.8% | -26.7%
CC(OC(=O)c1cccc(S(=O)(=O)Nc2cccc(C(F)(F)F)c2)c1)C(=O)Nc1ccc2c(c1)OCCO2 (centres undefined) | 2.3% | -0.9% | -21.7% | 16.4µM*
COc1cc(-c2nnc(SCc3c(F)cccc3Cl)o2)cc(OC)c1OC | 3.3% | -0.9% | ? | 25.9µM*
CCCCN(C(=O)c1cccc2c(=O)c(C)c(-c3ccccc3)oc12)c1ccccc1 | 3.0% | -0.4% | 16.4µM* | 8.2µM*
COC(=O)c1sccc1NC(=O)c1cc2c(s1)CCCC2 | -11.0% | 35.5µM* | -19.2% | 10.3µM*
Cc1ccc(NC(=O)C2CCN(c3nnc(C)c4c(C)n(-c5ccccc5)nc34)CC2)c(Cl)c1 | 0.0% | ? | 13µM* | ?
O=C(O)C1Cc2ccccc2CN1C(=O)COc1ccc(Cl)cc1Cl (centres undefined) | -2.6% | . | 3.7% | -14.0%
COc1ccc2ccccc2c1/C=N/NC(=O)c1ccc(C)nc1 | . | -3.7% | 1.0% | ?
COc1ccc(CCC(=O)NCCNC(=O)CCc2ccc(OC)cc2)cc1 | . | 0.5% | 8.2% | -2.3%
COC/C=C/C1=CC2=CC(=O)C(C)(OC(=O)c3cnc4ccccc4n3)C(=O)C2=CN1CCOC (centres undefined) | 6.8%[12.3 µM] | 0.1% | ? | ?
CCCOc1ccccc1OCC(=O)Nc1cc(Cl)ccc1-n1cncn1 | 0.4%[0.505 µM] | -23.5% | ? | ?
COc1ccc2[nH]c3c(c2c1)CCN1C(=O)C(CC(=O)NCC24CC5CC(CC(C5)C2)C4)C[C@H](C(=O)N2CCCCC2)[C@@]31C (some centres undefined) | 4.4%[56.1 µM] | -0.6% | ? | 18.4µM*
CCOc1ccc(OCC)c(NC(=O)c2cnn(-c3ccc(F)cc3)c2C2CCN(C(=O)OC(C)(C)C)CC2)c1 | -3.2% | -3.2% | ? | ?
CCCCS(=O)c1c(O)c2ccccc2[nH]c1=O (centres undefined) | 7.6% | -3.2% | 10.2% | -3.7%
Cn1cc(CN2CCC(n3nccc3NC(=O)c3ccccc3Cl)CC2)cn1 | 4.4%[56.1 µM] | -0.3% | -2.2% | -5.2%
COc1cccc(-c2ccc(NC(=O)C3CCCN(Cc4nccn4C)C3)cc2)c1 (centres undefined) | 6.8% | 2.3% | ? | ?
CC(C)n1nnnc1C1c2ccccc2C(=O)N1CCCN1CCOCC1 (centres undefined) | . | 1.7% | 10.9% | -26.9%
CCOC(=O)c1ccc(N2CCN(C(C)=O)CC2)c(NC(=O)c2cccnc2)c1 | 5.1% | 1.3% | -4.1% | 8.8%
SMILES | TDP1 block | ClpP mod | DT40 TDP1 CPT | TDP1 cell noCPT
O=S(=O)(Nc1nc2ccccc2nc1Nc1ccc2c(c1)OCO2)c1ccc(F)cc1 | 2.7% | -2.8% | 18.4µM* | 13µM*
COc1ccc(Cl)cc1NC(=O)c1noc2c1CCc1ccccc1-2 | 2.7% | -0.8% | -13.0% | -5.5%
CCOC(=O)c1ccc(NC(=O)CCc2nnc3ccc(N4CCCC4)nn23)cc1 | 1.1% | -1.9% | 25.9µM* | ?
O=C(c1ccc2c(=O)n(C3CCCC3)c(=S)[nH]c2c1)N1CCc2ccccc21 | 1.0% | 0.7% | 11.6µM* | 20.6µM*
COc1ccc(S(=O)(=O)NCCC(=O)N2CCCN(C)CC2)cc1 | 0.0% | -0.9% | 3.1% | 1.8%
Cc1cccc(Nc2nc(N3CCOCC3)nc(N3CCOCC3)n2)c1 | 3.8% | . | 9.2µM* | ?
Cc1ccc(Cl)cc1N1CCN(c2nc3ccccc3c3nc(-c4cccnc4)nn23)CC1 | 1.0% | -1.2% | -14.2% | -9.4%
CN(C)CCCC(=O)c1ccc2c(c1)OCO2 | 1.0% | -19.3% | 2.7% | -17.2%
Cn1cc(/C=C/c2cc[n+](C)cc2)c2cc(Cl)ccc21 | . | . | 0.651µM* | 0.731µM*
CSc1nc2c(c(=O)[nH]1)C(c1cccc(F)c1F)CC(=O)N2 (centres undefined) | 2.6% | -0.6% | -12.1% | -23.1%
O=C(Nc1cccc(C(=O)N2CCN(c3cccc(Cl)c3)CC2)c1)c1ccccc1 | 11.0% | 0.4% | 16.4µM* | 25.9µM*
CCC(C)NC(=O)Cc1c(C)c2cc3c(cc2oc1=O)OC(C)(C)CC3 (centres undefined) | . | . | ? | 14.6µM*
COc1ccc(O)c(/C=N/NC(=O)c2cccc(N3CCCC3=O)c2)c1 | 12.9% | -0.9% | 5.17µM* | 3.26µM*
O=c1oc2ccccc2c(O)c1/C=N/c1ncccn1 | -6.2% | -6.2% | -13.1% | -10.3%
COC(=O)c1ccccc1NC(=O)CSc1c2c(nc3ccc(Cl)cc13)CCCC2 | -2.3% | 1.3% | ? | 11.6µM*
CC1CCc2c(sc3ncn(CC(=O)N=Nc4c(O)[nH]c5ccccc45)c(=O)c23)C1 (centres undefined) | 6.2% | 1.2% | ? | -28.3%
CCCCCCN1C[C@H](O)[C@@H](n2cc(-c3ccc(F)cc3)nn2)C[C@@H]1c1ccccc1 | . | -2.5% | 20.6µM* | 20.6µM*
Cc1ccc(/C(O)=C/C(=O)C(=O)NC23CC4CC(CC(C4)C2)C3)cc1 | 9.6% | -0.5% | ? | 13µM*
CN(Cc1nccn1C)C(=O)c1cc(COc2ccc3ncccc3c2)on1 | 2.6% | -3.6% | -41.7% | 18.4µM*
CC(=O)Nc1ccc(/C=C2\C=Cc3ccccc32)cc1 | . | 2.0% | ? | ?
Cc1c(CC(=O)NC(C)C)c(=O)oc2cc3c(cc12)CCC(C)(C)O3 | . | 3.3% | 20.6µM* | ?
Cc1nc2ccccn2c1-c1ccnc(=S)[nH]1 | 2.6% | . | 5.8µM* | 23.1µM*
